The text below walks through data of PubChem BioAssay (NCATS).

In experiment [1] the test system is Zika virus NS2B-NS3 protease (unlinked complex). Description: Primary screen GU Rhodamine qHTS for Zika virus inhibitors: Unlinked NS2B-NS3 protease assay (AID 1347159). Further: on the % scale 0 is the no-effect control and ±100 the full control effect; nearly all actives have a fitted effect of over 60% in size. An outline of the steps: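 Noncovalent NS2B hydrophilic domain/NS3 protease complex (25 nM final) in 10 mM Tris-HCl pH 8.0, 0.01% Tween 20, preincubated 15 min with compounds (up to 114 microM), then 1.5 microM Rhodamine110 substrate. Fluorescence change over 15 min fitted to 4-parameter Hill.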

Experiment [2] deals with Cytochrome P450 2D6 (Homo sapiens) (UniProt P10635). Description: Cytochrome P450 family 2 subfamily D member 6 (CYP2D6) small molecule antagonists: luciferase biochemical (cell-free) qHTS assay (AID 1645840; active means well fitted curve in the direction sought with a large enough effect in the repeat runs; an effect the other way counts as inactive or inconclusive; further: nearly all actives have a fitted effect of over 55% in size; further: potency means the concentration at half of the fitted maximal effect; on activity change, negative = inhibition: on the % scale 0 is the no-effect control and ±100 the full control effect). An outline of the steps: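 P450-Glo luminescent screen: recombinant CYP2D6 enzyme–proluciferin substrate mix preincubated with compound 10 min at room temperature, then NADPH regeneration added for 1 h at room temperature. Detection reagent added for 20 min; luciferin light read as relative luminescence units.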
Background: In qHTS, concentration-response curves come from the screen itself.

Experiment [3] deals with Cytochrome P450 2C9 (Homo sapiens) (UniProt P11712). Description: Cytochrome P450 family 2 subfamily C member 9 (CYP2C9) small molecule antagonists: luciferase biochemical (cell-free) qHTS assay (AID 1645842; active means well fitted curve in the direction sought with a large enough effect in the repeat runs; an effect the other way counts as inactive or inconclusive; further: nearly all actives have a fitted effect of over 55% in size; further: potency means the concentration at half of the fitted maximal effect; on activity change, negative = inhibition: on the % scale 0 is the no-effect control and ±100 the full control effect). In outline: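 Luminescence, after 20 min with luciferin detection reagent, reflected CYP2C9 turnover during a 1 h NADPH-driven reaction at 37C. Enzyme-substrate mix contained 0.4% bovine serum albumin and was preincubated with compound 10 min at room temperature.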

A short description of experiment [4]: Primary qHTS for inhibitors of nuclear receptor binding SET domain protein 2 (NSD2) in an isogenic RCH-ACV NSD2 p.E1099K mutant (9B) (AID 1645876). Further: nearly all actives have a fitted effect of over 70% in size. Further: potency means the concentration at half of the fitted maximal effect. On activity change, negative = viability loss: on the % scale 0 is the no-effect control and ±100 the full control effect.
The nature of experiment [5]: Primary qHTS for inhibitors of nuclear receptor binding SET domain protein 2 (NSD2) in an RCH-ACV wild type WT cells (2C) (AID 1645877). Further: nearly all actives have a fitted effect of over 70% in size. Further: potency means the concentration at half of the fitted maximal effect.
Experiment [6] deals with CRL-7250. Description: Cytotoxic Profiling of Annotated Libraries Using Quantitative High-Throughput Screening (AID 1296008). Further: nearly all actives have a fitted effect of over 60% in size. Further: potency means the concentration at half of the fitted maximal effect. As to conditions: Five cell lines viability, CellTiter-Glo ATP luminescence, 48-72 h; max response: stronger effect = lower value. An outline of the steps: (§1)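 Cells exposed to compounds for 48 or 72 hr at 37 degrees Celsius. Viability read as ATP-coupled luminescence with CellTiter-Glo after 10 min at room temperature.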
A general note: Cellular ATP, detected with luciferase, serves as a proxy for viable cell number.

Experiment [7] has as its system CRL-7250. Put plainly: qHTS assay to identify novel small-molecules to repurpose for Merkel cell carcinoma treatment (AID 1296009). Further: nearly all actives have a fitted effect of over 60% in size. As to conditions: MCC and control cell lines, CellTiter-Glo viability, 72 h; series mostly up to 92 µM. An outline of the steps:
(§2)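 Cells were incubated with compound for 72 hr at 37 degree celsius before CellTiter-Glo addition. Luminescence was normalized with no-cell wells as full cytotoxicity and DMSO as baseline.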

Experiment [8] can be described thus: P-glycoprotein substrates identified in KB-8-5-11 adenocarcinoma cell line, qHTS therapeutic library screen (AID 1346987). Further: on the % scale 0 is the no-effect control and ±100 the full control effect; nearly all actives have a fitted effect of over 65% in size. In outline:
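P-gp-mediated resistance screen: KB-8-5-11 cells treated 72 h with compounds in dose-response. CellTiter-Glo viability.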

The target of experiment [9] is Catechol O-methyltransferase (Homo sapiens) (UniProt P21964). Description: Confirmatory Screen for Target Class Profiling of Small Molecule Inhibitors of Methyltransferases (AID 1745852). On activity change, negative = inhibition: on the % scale 0 is the no-effect control and ±100 the full control effect. As to conditions: MTase-Glo luminescence, SAH detection, recombinant enzyme; measured here: COMT max response; stronger effect = lower value.
Experiment [10] deals with Guanidinoacetate N-methyltransferase (Homo sapiens) (UniProt Q14353). The experiment is described as above. As to conditions: activity change, negative = inhibition: at 57.3 µM (top of the series) unless noted.
The target of experiment [11] is Nicotinamide N-methyltransferase (Homo sapiens) (UniProt P40261). Described as above. As to conditions: MTase-Glo luminescence, SAH detection, recombinant enzyme; measured here: NNMT max response; stronger effect = lower value.
Experiment [12] has as its target Phenylethanolamine N-methyltransferase (Homo sapiens) (UniProt P11086). The description is as above. As to conditions: MTase-Glo luminescence, SAH detection, recombinant enzyme; measured here: PNMT max response; stronger effect = lower value.
The next experiment relates to KB-3-1. Put plainly: Cytotoxic Profiling of Annotated Libraries Using Quantitative High-Throughput Screening (AID 1296008). Further: nearly all actives have a fitted effect of over 60% in size. Further: potency means the concentration at half of the fitted maximal effect. As to conditions: Five cell lines viability, CellTiter-Glo ATP luminescence, 48-72 h; max response: stronger effect = lower value. An outline of the steps: as §1
The next experiment has as its system NIH3T3. Description: qHTS assay to identify novel small-molecules to repurpose for Merkel cell carcinoma treatment (AID 1296009). Further: nearly all actives have a fitted effect of over 60% in size. As to conditions: MCC and control cell lines, CellTiter-Glo viability, 72 h; at 44.8 µM (top of the series) unless noted. An outline of the steps: as §2
A further experiment deals with HACAT. The experiment is described as above. As to conditions: MCC and control cell lines, CellTiter-Glo viability, 72 h; at 44.8 µM (top of the series) unless noted. In outline:
as §2

Another experiment has as its system HeLa. Put plainly: Primary qHTS to identify gynecologic anti-cancer compounds using libraries of approved drugs and bioactive compounds (AID 1345084). Further: nearly all actives have a fitted effect of over 55% in size. Further: potency means the concentration at half of the fitted maximal effect. As to conditions: Gynecologic cancer cell panel viability, ATPlite luminescence, 48 h; series mostly up to 57.5 µM. In outline:
(§3)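 In this quantitative HTS, cell killing is estimated from loss of ATP-dependent luciferase light. Cells see five compound concentrations over a 48 h exposure.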

For the next experiment, the system named is SKOV3. The experiment is described as above. As to conditions: Gynecologic cancer cell panel viability, ATPlite luminescence, 48 h; series mostly up to 57.5 µM. An outline of the steps:
as §3

Experiment [13] can be described thus: P-glycoprotein substrates identified in KB-3-1 adenocarcinoma cell line, qHTS therapeutic library screen (AID 1346986). Further: nearly all actives have a fitted effect of over 60% in size. In outline:
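Compounds were tested in dose-response against KB-3-1 and KB-8-5-11 cells at 37 degree C for 72 h, and viability was measured by luminescence. AC50 values came from curve fitting with class-based activity calls.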

The test system of the next experiment is HEK293. Put plainly: Cytotoxic Profiling of Annotated Libraries Using Quantitative High-Throughput Screening (AID 1296008). Further: nearly all actives have a fitted effect of over 60% in size. Further: potency means the concentration at half of the fitted maximal effect. As to conditions: Five cell lines viability, CellTiter-Glo ATP luminescence, 48-72 h; max response: stronger effect = lower value. In outline:
as §1

Inconclusive results are not listed. Activity calls are given as the source filed them. Unless noted, the call rests on the fitted dose curve; in most records, active means well fitted curve in the direction sought with a large enough effect; inconclusive means small, poorly fitted or top-dose-only effect, or another doubt; inactive means no such curve, though single readings can be large; an effect the other way counts as inactive or inconclusive.

Cytochrome P450 2D6 (Homo sapiens), sequence (P10635 whole entry, looked up): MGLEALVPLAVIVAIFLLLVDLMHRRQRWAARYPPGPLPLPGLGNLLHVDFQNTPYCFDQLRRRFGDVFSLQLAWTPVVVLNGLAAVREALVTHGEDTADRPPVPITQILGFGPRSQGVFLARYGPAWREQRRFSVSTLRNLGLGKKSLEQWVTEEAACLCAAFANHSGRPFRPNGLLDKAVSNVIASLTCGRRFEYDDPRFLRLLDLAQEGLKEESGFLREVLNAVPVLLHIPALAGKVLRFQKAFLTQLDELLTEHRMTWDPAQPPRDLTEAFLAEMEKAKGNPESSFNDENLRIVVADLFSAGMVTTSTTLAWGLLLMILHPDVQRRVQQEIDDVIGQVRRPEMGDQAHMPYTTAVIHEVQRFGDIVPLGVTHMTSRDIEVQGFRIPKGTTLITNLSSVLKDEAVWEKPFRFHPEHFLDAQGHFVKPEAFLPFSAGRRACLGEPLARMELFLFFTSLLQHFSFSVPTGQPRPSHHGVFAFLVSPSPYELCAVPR
Cytochrome P450 2C9 (Homo sapiens), sequence (P11712 whole entry, looked up): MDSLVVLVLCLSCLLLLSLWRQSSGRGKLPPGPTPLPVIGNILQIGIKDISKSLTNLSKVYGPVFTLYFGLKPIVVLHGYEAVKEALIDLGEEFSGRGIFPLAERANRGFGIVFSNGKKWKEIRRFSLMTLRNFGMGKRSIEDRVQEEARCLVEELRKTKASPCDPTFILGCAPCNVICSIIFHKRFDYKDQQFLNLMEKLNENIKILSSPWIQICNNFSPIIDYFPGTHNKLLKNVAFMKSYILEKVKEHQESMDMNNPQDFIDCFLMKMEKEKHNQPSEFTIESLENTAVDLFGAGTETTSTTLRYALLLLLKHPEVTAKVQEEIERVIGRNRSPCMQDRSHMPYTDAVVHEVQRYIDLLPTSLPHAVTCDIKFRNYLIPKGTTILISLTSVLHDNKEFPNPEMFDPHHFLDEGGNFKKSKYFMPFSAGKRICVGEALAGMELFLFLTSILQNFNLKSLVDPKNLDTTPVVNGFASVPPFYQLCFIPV
Catechol O-methyltransferase (Homo sapiens), sequence (P21964 whole entry, looked up): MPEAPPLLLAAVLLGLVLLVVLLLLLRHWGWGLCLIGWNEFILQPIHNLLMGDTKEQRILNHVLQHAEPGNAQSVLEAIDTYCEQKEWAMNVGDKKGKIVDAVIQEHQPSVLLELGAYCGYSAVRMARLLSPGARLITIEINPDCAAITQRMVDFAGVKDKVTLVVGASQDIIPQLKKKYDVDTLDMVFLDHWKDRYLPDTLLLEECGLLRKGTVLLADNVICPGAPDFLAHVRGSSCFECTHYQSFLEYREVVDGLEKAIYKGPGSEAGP
Nicotinamide N-methyltransferase (Homo sapiens), sequence (P40261 whole entry, looked up): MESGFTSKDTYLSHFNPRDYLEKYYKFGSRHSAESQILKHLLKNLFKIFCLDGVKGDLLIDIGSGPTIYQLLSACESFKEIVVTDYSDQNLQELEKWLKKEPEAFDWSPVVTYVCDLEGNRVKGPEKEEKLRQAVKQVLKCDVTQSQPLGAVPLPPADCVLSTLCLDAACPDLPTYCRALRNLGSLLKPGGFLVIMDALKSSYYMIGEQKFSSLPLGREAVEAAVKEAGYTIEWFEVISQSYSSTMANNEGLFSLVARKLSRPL
Phenylethanolamine N-methyltransferase (Homo sapiens), sequence (P11086 whole entry, looked up): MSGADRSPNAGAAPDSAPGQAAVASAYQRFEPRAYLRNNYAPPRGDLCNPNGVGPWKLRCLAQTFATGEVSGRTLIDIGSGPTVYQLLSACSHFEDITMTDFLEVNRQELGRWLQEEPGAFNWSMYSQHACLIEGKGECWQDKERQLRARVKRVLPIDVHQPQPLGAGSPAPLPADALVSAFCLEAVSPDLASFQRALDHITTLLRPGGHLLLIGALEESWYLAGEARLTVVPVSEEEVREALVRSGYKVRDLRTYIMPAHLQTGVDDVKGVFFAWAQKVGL

Regarding `O=C1CN=C(c2cccc(Br)c2)c2oc3ccccc3c2N1`, the Potency result (in experiment [1]; in [2]; with CRL-7250 [7]) was “inactive” in each case. Besides, the results for the Potency in [3], in [4] and in [5] were 10.7 µM (active), 9.16 µM (active) and 6.49 µM (active), respectively. Moreover, in the experiment on CRL-7250 [6], the outcome was “inactive”.

Turning to `Cc1[nH]c2ccc(Cl)cc2c1CCN(C)C`, the Potency entry in experiment [8], in [1], in experiment [3] and in experiment [4] was “inactive” each time. The Potency in [2] was 3.38 µM (active). The activity in [9] is -4.16%; in experiment [11], -4.68%; in [12], -3.11%. In addition, the activity change, negative = inhibition in experiment [10] is -1.82%. In addition, the max response with CRL-7250 [6] is -0.626% (inactive); in the experiment with KB-3-1, 3.8% (inactive). In the experiment with NIH3T3, the outcome is “inactive”.

Consider `C/C=C(\C)C(=O)OC1C2C3(C)CCC(OC4CC(OC)C(OC5OC(C)C(O)C(OC)C5O)C(C)O4)CC3CCC23OC32CCC(C(C)=O)C2(C)C1OC(=O)/C(C)=C/C` (configuration not stated), for which the activity change, negative = cytotoxicity is -5.07% [at 9.29 µM] (inactive) in experiment [8], 13% [at 11.6 µM] (inactive) in the experiment with HeLa and -30.2% [at 11.6 µM] (inactive) in the experiment with SKOV3. Besides, the Potency entry in [1] was “inactive”. In addition, the activity change, negative = viability loss in [4] is -17.6% [at 9.23 µM] (inactive). Besides, in the experiment on CRL-7250 [6], the max response is -2.9% (inactive). Besides, the outcome in the experiment on HACAT was “inactive [at 9.27 µM]”.

`COc1cc2c(cc1O)C1(C)CCC(O)C(C)(C)C1CC2=O` (configuration not stated): the Potency entry (in experiment [13]; in experiment [8]; in [1]; in experiment [4]; in experiment [5]; with HeLa) was “inactive” in each case. Also, the Potency entry in the experiment on SKOV3 was “inactive”. Moreover, the max response in the experiment on HEK293 is -7.2% (inactive). For the same molecule, the outcome in the experiment with KB-3-1, with HACAT and in the experiment on NIH3T3 was “inactive” in each case.

With `COC(=O)C12C(=O)C(C)(O)C(=O)C1(C)C(C)=CC1C3(C=O)CCC(OC(C)=O)C(C)(C)C3CCC12C` (configuration not stated), the Potency entry (in [8]; in the experiment with HeLa; with SKOV3) was “inactive” throughout. In addition, the max response in the experiment on CRL-7250 [6] was -2.11% (inactive).

Turning to `Cc1ccc(Cn2nc(C(=O)N[C@@H]3C(C)(C)[C@@H]4CC[C@@]3(C)C4)cc2-c2ccc(Cl)c(C)c2)cc1`, the Potency entry (in [1]; in experiment [2]; in experiment [4]; in the experiment with HeLa; in the experiment with SKOV3) was “inactive” in each case. Also, in experiment [3], the Potency is 2.68 µM (active). Moreover, the results for the max response in the experiment on CRL-7250 [6] and with KB-3-1 were 0.138% (inactive) and 0.44% (inactive), respectively.

For `COc1ccc(CCNCc2ccc(OC)c3ccccc23)cc1`, the figures for the Potency in experiment [4] and in experiment [5] were 14.5 µM (active) and 16.3 µM (active), respectively. The max response in the experiment with CRL-7250 [6] is -2.06% (inactive); in the experiment with KB-3-1, -13.8% (inactive). For the same molecule, the Potency entry with HeLa and in the experiment on SKOV3 was “inactive” throughout.

As for `C/C=C(\C)C(O)C(C)/C=C(C)/C=C/C/C(C)=C/Cc1nc(OC)c(OC)c(O[C@@H]2O[C@@H](C)[C@H](O)[C@@H](O)[C@H]2O)c1C` (some centres not stated), the Potency result in experiment [8] and in experiment [1] was “inactive” throughout. The Potency in experiment [4] is 3.55 µM (active); in [5] it was 3.99 µM (active); in the experiment with CRL-7250 [6], 0.796 µM (active); with SKOV3, 3.16 µM (active). The outcome in the experiment with HACAT was “inactive [at 17.4 µM]”.
